Source: ChEMBL document CHEMBL3988442, “University of Dundee, Small-Polar-MMV Screening Library” (2021)
For some assays here: Entries with a potency or affinity are not part of this list.

What was measured:
Design in all cases: scale not given: direction of the effect not stated beside the values
[1] = molecular target: Protein translocase subunit SecA (Escherichia coli (strain K12)) (UniProt P10408); experiment: Assay to Identify E. coli SecA ATPase Inhibitors; format: functional; conditions: 30 µM
Sequence of Protein translocase subunit SecA (Escherichia coli (strain K12)) (P10408 whole entry): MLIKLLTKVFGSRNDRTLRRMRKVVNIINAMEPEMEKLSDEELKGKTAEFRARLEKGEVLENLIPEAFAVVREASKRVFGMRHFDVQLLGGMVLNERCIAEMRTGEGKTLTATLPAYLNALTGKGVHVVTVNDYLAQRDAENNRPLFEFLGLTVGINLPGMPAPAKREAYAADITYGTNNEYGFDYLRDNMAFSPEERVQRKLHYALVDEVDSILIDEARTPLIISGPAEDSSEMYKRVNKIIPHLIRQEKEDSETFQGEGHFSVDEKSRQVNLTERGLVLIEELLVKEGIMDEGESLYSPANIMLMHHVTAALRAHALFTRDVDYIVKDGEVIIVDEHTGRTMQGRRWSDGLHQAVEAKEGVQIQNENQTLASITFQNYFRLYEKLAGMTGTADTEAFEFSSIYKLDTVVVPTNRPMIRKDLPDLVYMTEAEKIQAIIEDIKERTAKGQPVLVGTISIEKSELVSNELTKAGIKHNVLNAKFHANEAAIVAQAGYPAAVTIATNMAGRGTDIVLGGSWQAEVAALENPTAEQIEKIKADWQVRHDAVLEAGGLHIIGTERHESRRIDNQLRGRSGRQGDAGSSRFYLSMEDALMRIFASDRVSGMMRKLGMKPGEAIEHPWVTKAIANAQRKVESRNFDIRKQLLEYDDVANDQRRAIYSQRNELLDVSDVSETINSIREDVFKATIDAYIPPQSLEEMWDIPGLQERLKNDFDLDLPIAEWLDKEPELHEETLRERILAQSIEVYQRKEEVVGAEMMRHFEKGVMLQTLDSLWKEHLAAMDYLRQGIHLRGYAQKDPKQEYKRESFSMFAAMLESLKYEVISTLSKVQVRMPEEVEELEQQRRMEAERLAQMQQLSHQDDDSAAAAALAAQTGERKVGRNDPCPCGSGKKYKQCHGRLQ

[2] = molecular target: T1, Ubiquitin-activating enzyme e1, putative (Leishmania donovani (strain BPK282A1)) (UniProt E9BSI1); experiment: Leishmania donovani Ubiquitin Activating Enzyme (LdE1); format: functional; conditions: 30 µM
T1 sequence (whole entry): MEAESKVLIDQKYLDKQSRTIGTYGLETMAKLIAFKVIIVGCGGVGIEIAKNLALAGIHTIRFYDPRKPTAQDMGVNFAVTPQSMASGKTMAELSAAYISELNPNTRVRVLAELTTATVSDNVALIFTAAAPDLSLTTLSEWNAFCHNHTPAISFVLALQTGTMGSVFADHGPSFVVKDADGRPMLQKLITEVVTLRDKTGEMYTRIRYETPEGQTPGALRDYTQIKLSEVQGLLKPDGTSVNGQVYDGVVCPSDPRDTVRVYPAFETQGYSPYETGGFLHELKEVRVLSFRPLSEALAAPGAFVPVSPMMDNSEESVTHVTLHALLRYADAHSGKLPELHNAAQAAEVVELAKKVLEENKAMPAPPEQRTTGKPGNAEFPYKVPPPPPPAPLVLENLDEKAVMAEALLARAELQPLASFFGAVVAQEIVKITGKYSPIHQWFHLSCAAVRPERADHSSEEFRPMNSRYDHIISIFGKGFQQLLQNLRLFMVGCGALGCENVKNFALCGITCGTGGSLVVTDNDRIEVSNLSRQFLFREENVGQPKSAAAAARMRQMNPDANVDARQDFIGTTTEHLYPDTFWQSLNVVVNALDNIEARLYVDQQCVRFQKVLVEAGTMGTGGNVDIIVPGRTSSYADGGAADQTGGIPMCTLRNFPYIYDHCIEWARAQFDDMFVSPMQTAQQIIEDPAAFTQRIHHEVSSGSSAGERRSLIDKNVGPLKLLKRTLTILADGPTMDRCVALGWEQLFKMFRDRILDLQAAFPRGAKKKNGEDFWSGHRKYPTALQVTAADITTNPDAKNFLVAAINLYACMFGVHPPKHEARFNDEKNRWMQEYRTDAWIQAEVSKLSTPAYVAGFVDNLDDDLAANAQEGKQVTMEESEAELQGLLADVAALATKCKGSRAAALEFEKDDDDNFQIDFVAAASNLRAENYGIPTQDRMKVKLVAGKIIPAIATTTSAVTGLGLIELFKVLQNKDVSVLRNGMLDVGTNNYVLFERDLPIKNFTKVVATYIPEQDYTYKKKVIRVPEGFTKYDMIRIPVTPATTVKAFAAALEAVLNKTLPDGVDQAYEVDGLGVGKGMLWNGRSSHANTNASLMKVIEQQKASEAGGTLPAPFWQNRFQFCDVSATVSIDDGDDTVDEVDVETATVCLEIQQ

[3] = molecular target: AMP-activated protein kinase, AMPK (Homo sapiens) (UniProt P54646+O43741+P54619+Q9UGJ0+Q9Y478+Q13131+Q9UGI9); experiment: AMP-dependent Kinase enzyme assay. An in vitro enzyme assay that detects ADP turnover that is directly proportional to AMPK activity. This uses naive AMPK that is activated during the assay with MK-8722; format: functional; conditions: 30 µM
[4] = molecular target: Sialic acid-binding Ig-like lectin 9 (Homo sapiens) (UniProt Q9Y336); experiment: Hs-Siglec9 ALPHAscreen SOP 20170721; conditions: 10 µM
Sequence of Sialic acid-binding Ig-like lectin 9 (Homo sapiens) (Q9Y336 whole entry): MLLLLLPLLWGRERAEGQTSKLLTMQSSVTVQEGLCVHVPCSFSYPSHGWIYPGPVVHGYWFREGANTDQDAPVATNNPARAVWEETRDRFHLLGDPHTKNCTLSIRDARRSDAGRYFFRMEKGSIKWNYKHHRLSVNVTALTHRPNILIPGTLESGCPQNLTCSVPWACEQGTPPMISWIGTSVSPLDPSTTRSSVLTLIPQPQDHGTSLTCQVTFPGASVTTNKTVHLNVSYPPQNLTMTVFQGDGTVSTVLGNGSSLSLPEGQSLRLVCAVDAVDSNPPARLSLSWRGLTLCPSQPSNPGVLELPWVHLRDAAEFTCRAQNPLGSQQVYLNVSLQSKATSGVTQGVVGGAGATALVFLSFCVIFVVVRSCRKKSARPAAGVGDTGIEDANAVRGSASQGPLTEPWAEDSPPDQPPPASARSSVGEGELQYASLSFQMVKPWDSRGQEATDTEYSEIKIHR

[5] = test system: Trypanosoma cruzi; experiment: Trypanosoma cruzi phosphomannomutase and mannose-1-phosphate guanylyltransferase assay; format: functional; conditions: 10 µM
[6] = molecular target: T2, Arginase-2, mitochondrial (Homo sapiens) (UniProt P78540); experiment: in vitro enzyme assay to detect the production of urea directly proportional to the activity of Arginase II; format: functional; conditions: 33.3 µM; also: in the data most compounds retested in dose-response had high values
T2 sequence (whole entry): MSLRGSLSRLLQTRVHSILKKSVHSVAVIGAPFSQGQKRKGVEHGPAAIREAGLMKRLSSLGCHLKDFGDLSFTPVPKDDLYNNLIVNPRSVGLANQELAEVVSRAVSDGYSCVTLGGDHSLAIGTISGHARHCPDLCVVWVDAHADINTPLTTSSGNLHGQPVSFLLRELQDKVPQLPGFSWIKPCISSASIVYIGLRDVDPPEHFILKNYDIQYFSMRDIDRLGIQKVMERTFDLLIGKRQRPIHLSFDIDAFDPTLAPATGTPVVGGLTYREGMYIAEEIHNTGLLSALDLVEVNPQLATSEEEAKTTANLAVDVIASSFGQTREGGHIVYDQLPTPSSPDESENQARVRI

[7] = molecular target: T3, Proteasome subunit beta (Trypanosoma cruzi) (UniProt O96673); experiment: Trypanosoma cruzi proteasome chymotrypsin-like activity (TcProtChymo) assay.; also: in the data most compounds retested in dose-response had high values; format: functional; conditions: 9.37 µM
T3 sequence (whole entry): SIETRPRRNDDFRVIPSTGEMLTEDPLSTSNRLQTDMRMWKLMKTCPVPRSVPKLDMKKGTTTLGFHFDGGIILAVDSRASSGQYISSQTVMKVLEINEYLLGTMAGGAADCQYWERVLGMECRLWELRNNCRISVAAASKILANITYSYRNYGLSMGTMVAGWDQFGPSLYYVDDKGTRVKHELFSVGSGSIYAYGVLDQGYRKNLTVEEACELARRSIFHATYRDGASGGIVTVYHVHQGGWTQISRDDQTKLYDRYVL

[8] = species on record: Homo sapiens; experiment: To identify inhibition of the IFN signalling (Jak-Stat) pathway via expression of an eGFP reporter gene under the control of an IFN-stimulated response element (ISRE) containing MxA promoter.; format: functional; conditions: 30 µM
[9] = molecular target: T4, Tyrosyl-tRNA synthetase, putative (Trypanosoma cruzi (strain CL Brener)) (UniProt Q4DSP6); experiment: Trypanosoma cruzi tyrosyl tRNA synthetase (TcYRS) _High Tyrosine SOP; format: functional; conditions: 30 µM; also: in the data most compounds retested in dose-response had high values
T4 sequence (whole entry): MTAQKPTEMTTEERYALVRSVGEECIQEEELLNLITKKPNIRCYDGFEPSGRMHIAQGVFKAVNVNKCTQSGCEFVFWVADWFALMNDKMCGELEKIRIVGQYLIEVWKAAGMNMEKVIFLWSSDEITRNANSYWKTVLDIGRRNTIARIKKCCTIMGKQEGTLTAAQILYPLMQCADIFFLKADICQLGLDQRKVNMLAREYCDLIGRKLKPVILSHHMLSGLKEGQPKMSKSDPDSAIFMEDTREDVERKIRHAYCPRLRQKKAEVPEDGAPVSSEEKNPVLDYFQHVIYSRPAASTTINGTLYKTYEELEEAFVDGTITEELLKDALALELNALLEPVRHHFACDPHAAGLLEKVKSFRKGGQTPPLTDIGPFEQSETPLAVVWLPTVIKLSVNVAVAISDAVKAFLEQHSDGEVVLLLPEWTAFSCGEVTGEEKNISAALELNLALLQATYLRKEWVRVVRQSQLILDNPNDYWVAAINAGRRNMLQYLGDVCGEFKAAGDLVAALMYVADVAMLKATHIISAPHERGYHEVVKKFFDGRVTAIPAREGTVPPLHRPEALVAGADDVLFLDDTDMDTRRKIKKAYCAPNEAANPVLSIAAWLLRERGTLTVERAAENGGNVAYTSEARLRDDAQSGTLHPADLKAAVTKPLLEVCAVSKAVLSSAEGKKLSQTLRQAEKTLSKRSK

[10] = molecular target: T4, Tyrosyl-tRNA synthetase, putative (Trypanosoma cruzi (strain CL Brener)); experiment: Trypanosoma cruzi tyrosyl tRNA synthetase (TcYRS) SOP; format: functional; conditions: 30 µM
[11] = molecular target: Chromo domain-containing protein 1 (Saccharomyces cerevisiae (strain ATCC 204508 / S288c) (Baker's yeast)) (UniProt P32657); experiment: ScCHD-1 Enzyme Inhibition Assay; format: functional; conditions: 30 µM; also: in the data most compounds retested in dose-response had high values
Sequence of Chromo domain-containing protein 1 (Saccharomyces cerevisiae (strain ATCC 204508 / S288c) (Baker's yeast)) (P32657 whole entry, the tested form may be a part): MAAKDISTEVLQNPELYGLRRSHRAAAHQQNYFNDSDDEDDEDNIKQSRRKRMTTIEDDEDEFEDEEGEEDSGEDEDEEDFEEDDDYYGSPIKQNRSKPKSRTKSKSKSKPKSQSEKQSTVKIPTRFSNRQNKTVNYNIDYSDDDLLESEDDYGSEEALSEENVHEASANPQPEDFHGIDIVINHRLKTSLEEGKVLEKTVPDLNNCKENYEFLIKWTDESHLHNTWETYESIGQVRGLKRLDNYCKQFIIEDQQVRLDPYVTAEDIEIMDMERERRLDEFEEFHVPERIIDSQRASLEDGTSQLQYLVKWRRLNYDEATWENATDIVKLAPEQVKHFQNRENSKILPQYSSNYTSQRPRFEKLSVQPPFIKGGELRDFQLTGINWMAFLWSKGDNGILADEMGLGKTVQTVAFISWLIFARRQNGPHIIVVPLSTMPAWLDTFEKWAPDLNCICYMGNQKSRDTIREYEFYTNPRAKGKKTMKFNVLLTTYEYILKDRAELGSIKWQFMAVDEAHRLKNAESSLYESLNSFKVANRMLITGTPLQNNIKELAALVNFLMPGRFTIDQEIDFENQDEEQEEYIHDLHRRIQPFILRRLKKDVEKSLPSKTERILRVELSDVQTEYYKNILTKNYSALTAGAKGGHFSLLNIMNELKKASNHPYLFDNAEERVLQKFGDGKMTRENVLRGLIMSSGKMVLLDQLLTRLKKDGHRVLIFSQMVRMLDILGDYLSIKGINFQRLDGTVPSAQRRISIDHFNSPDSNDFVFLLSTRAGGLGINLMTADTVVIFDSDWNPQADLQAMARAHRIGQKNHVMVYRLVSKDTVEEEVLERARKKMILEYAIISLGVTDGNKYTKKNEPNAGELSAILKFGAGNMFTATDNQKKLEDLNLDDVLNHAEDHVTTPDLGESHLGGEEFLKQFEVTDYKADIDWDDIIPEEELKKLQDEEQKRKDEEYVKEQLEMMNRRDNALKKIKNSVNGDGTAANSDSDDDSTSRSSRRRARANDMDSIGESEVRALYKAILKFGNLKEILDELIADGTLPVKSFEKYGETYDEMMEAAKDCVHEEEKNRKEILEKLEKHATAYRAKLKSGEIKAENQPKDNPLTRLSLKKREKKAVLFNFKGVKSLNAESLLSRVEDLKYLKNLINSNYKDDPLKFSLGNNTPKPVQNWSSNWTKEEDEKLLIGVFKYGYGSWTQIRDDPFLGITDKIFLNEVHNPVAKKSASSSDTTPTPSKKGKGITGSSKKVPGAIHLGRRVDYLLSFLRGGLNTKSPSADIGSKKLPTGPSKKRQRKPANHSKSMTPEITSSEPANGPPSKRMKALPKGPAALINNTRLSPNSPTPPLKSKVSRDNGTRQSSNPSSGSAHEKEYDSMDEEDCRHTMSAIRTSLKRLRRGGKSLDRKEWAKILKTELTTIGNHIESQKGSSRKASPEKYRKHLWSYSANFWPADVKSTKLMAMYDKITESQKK

Row | Structure (SMILES) | Percent Effect [1] | Percent Effect [2] | Percent Effect [3] | Percent Effect [4] | Percent Effect [5] | Percent Effect [6] | Percent Effect [7] | Percent Effect [8] | Percent Effect [9] | Percent Effect [10] | Percent Effect [11]
1 | Cc1cc(C)n(Cc2ccc(C(=O)NCCN3CCOCC3)cc2)n1 | -1.98% | 4.17% | -0.277% | -1.95% | 6.32% | -0.442% | 19.6% | 5.69% | 7.37% | 7.69% | -6.36%
2 | CCS(=O)(=O)N1CCc2c(cccc2NC(=O)NCCOC)C1 | -5.83% | 5.26% | 6.05% | 2.98% | -0.0974% | -2.37% | 7.77% | 8.27% | 4.25% | 13% | -5.11%
3 | Cc1cc(C(=O)N2CCc3nnc(N)cc3C2)c(C)n1C1CC1 | -4.88% | 8.86% | -10.1% | 0.435% | -1.95% | -3.23% | 20.1% | 2.81% | 7.29% | 17.7% | -16.9%
4 | Cc1occc1C(=O)N1CCC2(CCC2NC(=O)c2ccn(C)c2)CC1 (stereo unspecified) | -5.67% | 8.11% | 3.15% | -1.3% | 4.79% | -3.5% | 12% | -2.79% | 6.49% | 15.4% | 3.75%
5 | Cc1ccc(C2C3=C(COC3=O)Nc3[nH]nc(C)c32)cc1C (stereo unspecified) | -2.97% | 9.33% | 12.5% | -3.88% | -4.71% | -4.75% | 10.7% | 30.1% | -22.2% | -23.1% | -11.7%
6 | CC(=O)N1CCC(Cc2cnc(-c3c(C)nn(C)c3C)cn2)C1 (stereo unspecified) | -3.33% | 0% | 8.59% | 5.11% | 5.71% | -8.62% | 2.2% | -21.9% | 4.25% | 6.41% | -1.12%
7 | COc1c(CNCc2cccc(CN(C)C)c2)c(C)nn1C | -7.85% | 10.8% | -5.13% | 6.33% | -2.17% | -4.01% | -0.36% | 13.9% | 4.43% | 6.17% | -5.81%
8 | CC(NC(=O)CCCOc1ccccc1)c1nnc2n1CCCCC2 (stereo unspecified) | -4.14% | 13.5% | -5.88% | -2.77% | 0.0943% | -5.21% | 11.3% | 16.3% | 5.42% | 13.6% | -4.16%
9 | CCc1ncncc1C(=O)N1CCCN(Cc2ccc(C)cc2)CC1 | -6.16% | 2.63% | 1.25% | -3.26% | -6.44% | -0.36% | 0.592% | 6.25% | -2.46% | -13.6% | 6.06%
10 | CCNC(=O)N1CCCC(c2noc(CC)n2)C1 (stereo unspecified) | -3.36% | 13% | 3.81% | 9.2% | 4.6% | 3.16% | 5.09% | 7.39% | 5.71% | 11.8% | -13.2%
11 | Cc1ccc(N2CC[C@H]3C[C@@H](C(=O)N4CCOCC4)O[C@H]3C2)nn1 | -2.71% | 13.5% | -1.79% | -1.51% | -0.293% | -0.319% | 11.6% | -4.87% | 10.8% | 15.4% | -1.79%
12 | NC(=O)c1cccc(CC2CCN(C(=O)CO)C2)c1 (stereo unspecified) | -1.68% | 19.2% | 10.3% | 10.6% | 3.33% | -0.909% | 15.4% | 2.47% | 4.3% | 17.5% | -3.86%
13 | COc1cc(CNCc2c(C)nn(C)c2N(C)C)ccn1 | -2.79% | 5.41% | -15.9% | 8.34% | 4.25% | -3.61% | 1.62% | 9.11% | 4.43% | 18.5% | -11.1%
14 | CCCN1CCC(NC(=O)NCCc2nc(CC)c(C)s2)CC1 | -5.41% | 5.41% | -6.84% | 24.7% | 4.1% | 33.3% | 8.54% | -11.4% | 9.9% | 13.4% | -9.25%
15 | CC(NC(=O)CSCC#N)c1ccccc1 (stereo unspecified) | -1.5% | 28.9% | -6.37% | -7.6% | 5.51% | 0% | 15% | 5.31% | 7.39% | 23.5% | -11.2%
16 | O=C(NC(Cc1ccsc1)c1nccs1)C1CCOCC1 (stereo unspecified) | -2.92% | 9.46% | 12.2% | 0.886% | -4.74% | -0.232% | 3.12% | 10.9% | 1.07% | 9.09% | 7.79%
